These results are taken from PubChem BioAssay.

The structures appear in SMILES notation. Unmarked numbers belong to inactive results. For some of these results: Potency and affinity values are given separately. Activity calls are given as the source filed them. Unless noted, no rule for the calls is given here.

Assay [1] is described as follows: antimalarial activity against Dd2 strain (AID 2302;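 active = growth inhibition above 50% at the single 2 µM test dose, taken to imply half-maximal potency below 2 µM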;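 also: 0% = DMSO untreated growth and 100% = chloroquine plus artemisinin killed control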). To be noted: P. falciparum Dd2 in RBCs, LDH growth readout, 72 h; at 2 µM; stronger effect = higher value.
The nature of assay [2]: HepG2 cytotoxicity, primary screen, cytotoxicity control for P. falciparum antimalarial project, cell-based, ATP luminescence (AID 2303;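 active = inhibition above 50%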;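 also: 0% = DMSO wells and 100% = digitonin-killed cells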). As to conditions: HepG2 viability, 24-48 h, at 10 µM, stronger effect = higher value.
Assay [3] has as its target L-lactate dehydrogenase (Plasmodium falciparum (isolate CDC / Honduras)) (UniProt Q27743). Description: PfLDH activity inhibition – cell lysate, 3D7 strain, counter-screen for P. falciparum growth inhibition project (AID 2304).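 Also: 0% = vehicle and 100% = reference inhibitor.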 As to conditions: P. falciparum 3D7 crude extract, LDH APAD/NBT absorbance; at 2 µM; stronger effect = higher value. For orientation: The purpose of a counterscreen is to sort out artefacts and off-target activity.

The nature of assay [4]: inhibition of 3D7 malaria parasite growth – strain 3D7 (AID 2306).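 Also: 0% = DMSO wells and 100% = chloroquine plus artemisinin control wells.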 To be noted: P. falciparum 3D7 erythrocytic growth, LDH absorbance, 72 h; at 2 µM; stronger effect = higher value.
For assay [5], the target named is Calcium-dependent protein kinase 1 (Plasmodium falciparum (isolate 3D7)) (UniProt P62344). Description: PfCDPK1 kinase inhibitors, biochemical, TCAMS library (AID 1159585; cut-off not given, nearly all actives have IC50 up to about 0.98 µM;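 also: inhibitors leave more ATP so luminescence rises with inhibition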). As to conditions: recombinant PfCDPK1, Kinase-Glo ATP depletion luminescence. For orientation: In Kinase-Glo more light means more ATP remaining.
Sequence of Calcium-dependent protein kinase 1 (Plasmodium falciparum (isolate 3D7)) (P62344 whole entry, looked up): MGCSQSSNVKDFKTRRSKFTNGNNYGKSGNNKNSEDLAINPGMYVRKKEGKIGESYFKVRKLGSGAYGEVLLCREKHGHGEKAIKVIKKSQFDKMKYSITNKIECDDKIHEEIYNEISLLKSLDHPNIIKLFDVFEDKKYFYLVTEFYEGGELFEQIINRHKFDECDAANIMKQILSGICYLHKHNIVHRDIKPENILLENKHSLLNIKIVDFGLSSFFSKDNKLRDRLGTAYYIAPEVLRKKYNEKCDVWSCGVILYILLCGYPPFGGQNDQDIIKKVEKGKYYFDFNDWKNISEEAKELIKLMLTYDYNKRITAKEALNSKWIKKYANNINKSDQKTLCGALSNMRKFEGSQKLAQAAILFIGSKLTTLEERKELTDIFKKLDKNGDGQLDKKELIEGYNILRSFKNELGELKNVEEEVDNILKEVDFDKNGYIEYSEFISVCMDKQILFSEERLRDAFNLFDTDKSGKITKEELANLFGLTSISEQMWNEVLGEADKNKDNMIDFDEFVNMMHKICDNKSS
The target of assay [6] is Plasmodium falciparum protein kinase 6 (PK6, PF3D7_1337100) (UniProt Q8IDW1). Put plainly: PfPK6 kinase inhibitors, biochemical, TCAMS library (AID 1159586). As to conditions: recombinant PfPK6, Kinase-Glo ATP depletion luminescence.
Sequence of Plasmodium falciparum protein kinase 6 (PK6, PF3D7_1337100) (Q8IDW1 1-305): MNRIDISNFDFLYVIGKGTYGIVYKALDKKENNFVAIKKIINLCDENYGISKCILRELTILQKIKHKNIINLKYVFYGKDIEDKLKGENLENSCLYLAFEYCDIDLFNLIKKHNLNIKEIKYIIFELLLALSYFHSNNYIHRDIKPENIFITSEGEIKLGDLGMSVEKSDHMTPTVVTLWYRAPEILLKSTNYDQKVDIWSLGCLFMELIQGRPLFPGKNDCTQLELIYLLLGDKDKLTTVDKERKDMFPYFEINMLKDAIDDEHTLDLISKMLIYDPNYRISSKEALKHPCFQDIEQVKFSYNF
Assay [7] deals with Protein kinase 7 (PK7), Plasmodium falciparum 3D7 (PF3D7_0213400) (UniProt Q7YTF7). Put plainly: inhibition of Plasmodium PK7 catalytic activity – biochemical, TCAMS antimalarial set, Kinase-Glo luminescence (AID 1159587). As to conditions: recombinant PfPK7, Kinase-Glo ATP depletion luminescence.
Sequence of Protein kinase 7 (PK7), Plasmodium falciparum 3D7 (PF3D7_0213400) (Q7YTF7 1-343): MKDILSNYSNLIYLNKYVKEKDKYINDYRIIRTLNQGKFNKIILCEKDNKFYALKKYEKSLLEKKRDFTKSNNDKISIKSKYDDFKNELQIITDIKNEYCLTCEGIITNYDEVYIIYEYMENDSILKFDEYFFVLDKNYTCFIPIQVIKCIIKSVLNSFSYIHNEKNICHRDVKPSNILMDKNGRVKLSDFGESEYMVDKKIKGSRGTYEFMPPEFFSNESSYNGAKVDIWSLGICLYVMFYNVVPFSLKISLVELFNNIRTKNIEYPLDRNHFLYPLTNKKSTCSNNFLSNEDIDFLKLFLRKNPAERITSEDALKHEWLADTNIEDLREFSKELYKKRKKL
In assay [8] the target is Calcium-dependent protein kinase 4 (Plasmodium falciparum (isolate 3D7)) (UniProt Q8IBS5). Description: PfCDPK4 kinase inhibitors, biochemical, TCAMS library (AID 1159588; cut-off not given, nearly all actives have IC50 up to about 0.91 µM). To be noted: recombinant PfCDPK4, Kinase-Glo ATP depletion luminescence.
Sequence of Calcium-dependent protein kinase 4 (Plasmodium falciparum (isolate 3D7)) (Q8IBS5 whole entry, looked up): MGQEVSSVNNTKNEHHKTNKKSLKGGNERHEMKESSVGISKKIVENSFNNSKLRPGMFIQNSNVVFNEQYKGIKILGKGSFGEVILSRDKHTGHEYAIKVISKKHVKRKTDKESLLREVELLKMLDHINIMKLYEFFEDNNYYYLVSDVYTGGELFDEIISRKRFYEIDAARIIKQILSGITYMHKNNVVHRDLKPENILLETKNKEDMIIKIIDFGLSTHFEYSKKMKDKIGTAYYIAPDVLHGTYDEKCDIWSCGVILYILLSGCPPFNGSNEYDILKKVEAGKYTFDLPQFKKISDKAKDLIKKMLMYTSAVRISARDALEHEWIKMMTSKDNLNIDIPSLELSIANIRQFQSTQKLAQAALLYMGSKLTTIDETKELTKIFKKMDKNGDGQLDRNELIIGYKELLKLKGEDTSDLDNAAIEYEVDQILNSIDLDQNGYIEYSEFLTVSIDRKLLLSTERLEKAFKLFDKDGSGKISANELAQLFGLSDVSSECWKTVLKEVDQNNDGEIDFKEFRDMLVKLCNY

Sequence of L-lactate dehydrogenase (Plasmodium falciparum (isolate CDC / Honduras)) (Q27743 whole entry, looked up): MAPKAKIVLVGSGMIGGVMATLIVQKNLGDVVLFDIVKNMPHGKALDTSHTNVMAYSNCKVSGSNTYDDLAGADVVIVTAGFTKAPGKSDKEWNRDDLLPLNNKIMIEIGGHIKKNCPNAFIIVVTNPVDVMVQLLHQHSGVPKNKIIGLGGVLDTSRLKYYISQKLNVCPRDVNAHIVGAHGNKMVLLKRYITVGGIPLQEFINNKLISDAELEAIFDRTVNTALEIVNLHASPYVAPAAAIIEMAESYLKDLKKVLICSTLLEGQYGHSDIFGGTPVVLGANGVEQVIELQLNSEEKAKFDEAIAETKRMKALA

Regarding `O=C(Nc1ccc(CN2CCN(S(=O)(=O)c3cccc(Cl)c3)CC2)cc1)c1cccs1`, the growth inhibition in assay [1] is 41%; in assay [4], 84% (active). In addition, the inhibition was 9% in assay [2] and 0% in assay [3]. In addition, the result in assay [5], in assay [6], in assay [7] and in assay [8] was inactive.
For the compound `COc1ccccc1C1CCN(C2CCC(NC(=O)/C=C/c3ccc4c(c3)OC(F)(F)O4)CC2)CC1` (stereo not given), the growth inhibition was 31% in assay [1] and 98% (active) in assay [4]. In addition, the inhibition was 52% (active) in assay [2] and -2% in assay [3]. For the same compound, the outcome in assay [5], in assay [6], in assay [7] and in assay [8] was inactive.
As to `FC(F)(F)c1cccc(CNCC2CCN(Cc3ccc4c(c3)OCO4)CC2)c1`, the growth inhibition in assay [1] is 19%; in assay [4] it was 100% (active). For the same compound, the inhibition in assay [2] is 21%; in assay [3] it was 1%. In addition, the outcome in assay [5], in assay [6], in assay [7] and in assay [8] was inactive.
On to `CC1(C)N=C(N)N=C(N)C1c1ccc(Cl)c(Cl)c1` (stereo not given), for which the growth inhibition in assay [1] is 0%; in assay [4], 95% (active). Also, the values for the inhibition in assay [2] and in assay [3] were 47% and -6%, respectively. Also, the result in assay [5], in assay [6], in assay [7] and in assay [8] was inactive.
For the compound `Nc1ncc(-c2ccsc2)c2ccc(-c3ccc4cn[nH]c4c3)cc12`, the growth inhibition is 41% in assay [1] and 95% (active) in assay [4]. Besides, the inhibition is 18% in assay [2] and 6% in assay [3]. Also, the result in assay [5], in assay [6], in assay [7] and in assay [8] was inactive.
Regarding `Cc1ccc(CN2CCN(CC(O)COc3ccc4c(c3)CCC4)CC2)cc1` (stereo not given), the growth inhibition in assay [1] was -4%; in assay [4], 95% (active). Further, the results for the inhibition in assay [2] and in assay [3] were -15% and -3%, respectively. Moreover, the result in assay [5], in assay [6], in assay [7] and in assay [8] was inactive.
Take `O=C(NCC1CCN(C/C=C/c2ccccc2)CC1)Nc1ccc(Oc2ccccc2)cc1`: the growth inhibition in assay [1] is 11%; in assay [4] it was 83% (active). Also, the inhibition in assay [2] is 40%; in assay [3], -3%. Further, the outcome in assay [5], in assay [6], in assay [7] and in assay [8] was inactive.
As to `CCCC(=O)NC(c1ccc(C)cc1)c1ccc2cccnc2c1O` (stereo not given), the growth inhibition in assay [1] is 45%; in assay [4] it was 88% (active). Moreover, the inhibition in assay [2] is 52% (active); in assay [3] it was -4%. Besides, the outcome in assay [5], in assay [6], in assay [7] and in assay [8] was inactive.
For the compound `Cc1cccc(Cn2nc(-c3ccccc3)c(N3CCCCC3)cc2=O)c1`, the growth inhibition in assay [1] is -2%; in assay [4], 98% (active). Moreover, the inhibition in assay [2] was 29%; in assay [3], 0%. The outcome in assay [5], in assay [6], in assay [7] and in assay [8] was inactive.
With `COc1ccc(-c2ccc(NC(=O)c3cccc(Cl)c3)c(F)c2)cc1CN1CCCN(C)CC1`, the growth inhibition in assay [1] was 42%; in assay [4], 100% (active). The inhibition in assay [2] was 43%; in assay [3], 0%. The result in assay [5], in assay [6], in assay [7] and in assay [8] was inactive.
For the compound `CN1CCN(c2ccc(Nc3c(C(N)=O)cnc4cc(-c5ccoc5)ccc34)cc2)CC1`, the growth inhibition was 99% (active) in assay [1] and 101% (active) in assay [4]. The inhibition in assay [2] was 14%; in assay [3], -3%. Further, the result in assay [5], in assay [6], in assay [7] and in assay [8] was inactive.
For `CC1CN(c2cc(=O)n(Cc3cccc(NC(=O)Nc4ccc(-c5ccccc5)cc4)c3)cn2)CC(C)N1` (stereo not given), the growth inhibition is 63% (active) in assay [1] and 101% (active) in assay [4]. For the same compound, the inhibition in assay [2] is 2%; in assay [3] it was -2%. Moreover, the result in assay [5], in assay [6], in assay [7] and in assay [8] was inactive.
For the compound `CCOc1ccc(OCC)c(N2CCN(CCCCNC(=O)c3ccc(NC(=O)c4ccc(Cl)cc4)cc3)CC2)c1`, the growth inhibition in assay [1] was 40%; in assay [4], 97% (active). Further, the inhibition is 13% in assay [2] and 1% in assay [3]. The outcome in assay [5], in assay [6], in assay [7] and in assay [8] was inactive.
As to `Cc1ccc(O)cc1Nc1ccnc2cc(-c3csc(CNCCN4CCOCC4)n3)ccc12`, the figures for the growth inhibition in assay [1] and in assay [4] were 99% (active) and 101% (active), respectively. In addition, the inhibition was 6% in assay [2] and -3% in assay [3]. Also, the outcome in assay [5], in assay [6], in assay [7] and in assay [8] was inactive.
Regarding `CCc1c[nH]c2c(N3CCCS3(=O)=O)cc(C(=O)N[C@@H](Cc3ccccc3)[C@H](O)CNC(C)(C)CCCC(C)C)cc12`, the growth inhibition in assay [1] was 98% (active); in assay [4], 96% (active). In addition, the values for the inhibition in assay [2] and in assay [3] were 13% and -2%, respectively. In addition, the result in assay [5], in assay [6], in assay [7] and in assay [8] was inactive.
As to `O=C(NCc1ccc(Cl)cc1)c1ccc(C(=O)NCC2CCCN2CC2CCCCC2)cc1` (stereo not given), the growth inhibition in assay [1] was 10%; in assay [4], 97% (active). Besides, the figures for the inhibition in assay [2] and in assay [3] were 21% and -11%, respectively. The outcome in assay [5], in assay [6], in assay [7] and in assay [8] was inactive.
With `CC1(C)N=C(N)N=C(N)N1OCCc1ccc2ccccc2c1`, the figures for the growth inhibition in assay [1] and in assay [4] were 95% (active) and 96% (active), respectively. For the same compound, the inhibition was 65% (active) in assay [2] and 3% in assay [3]. Besides, the result in assay [5], in assay [6], in assay [7] and in assay [8] was inactive.
As for `CSc1nccc(-c2ccc3ccnc(N)c3c2)n1`, the growth inhibition in assay [1] was 98% (active); in assay [4], 101% (active). In addition, the values for the inhibition in assay [2] and in assay [3] were 30% and 0%, respectively. Further, the result in assay [5], in assay [6], in assay [7] and in assay [8] was inactive.
Consider `c1cncc(CCNCc2cccc(-c3csc(-c4nc5ccccc5[nH]4)c3)c2)c1`, for which the growth inhibition is 98% (active) in assay [1] and 100% (active) in assay [4]. Also, the inhibition was 26% in assay [2] and -1% in assay [3]. Moreover, the outcome in assay [5], in assay [6], in assay [7] and in assay [8] was inactive.
For `COc1cccc(C(=O)NC(c2ccc(Cl)cc2Cl)c2cc(Cl)c3cccnc3c2O)c1` (stereo not given), the values for the growth inhibition in assay [1] and in assay [4] were 76% (active) and 100% (active), respectively. The inhibition in assay [2] was 37%; in assay [3], -8%. Also, the result in assay [5], in assay [6], in assay [7] and in assay [8] was inactive.

The inhibition is the drop in the measured response relative to a control, in per cent.
